Records with an inconclusive call do not appear. Values without a mark were called inactive. Activity calls are given as the source filed them. Calls come from the whole dose curve.
Assay: Primary qHTS for Vero E6 cytotoxicity: counterscreen for inhibitors of SARS-S pseudo-typed particle cell entry (AID 1479150)
Settings: cell viability; series mostly up to 57.1 µM; activity change, negative = cytotoxicity: at the top concentration
% is set by controls: 0 for no effect and ±100 for the full control effect.

Row | SMILES | outcome | activity change, negative = cytotoxicity
1 | CN(C)C(=O)Oc1cccc([N+](C)(C)C)c1 | inactive | 
2 | Cc1ccc(C(C)OC(=O)C2(C)CCC(C(=O)O)C2(C)C)cc1 (stereo not given) |  | -0.416%
3 | CC(=O)N(CC(=O)N(C)C)c1ccccc1 |  | -4.19%
4 | O=C1OC2(c3ccc(O)cc3Oc3cc(O)ccc32)c2ccccc21 | inactive | 
5 | O=[N+]([O-])c1nccn1CO[C@@H](CO)[C@H](O)CO |  | -0.756%
